Laboratory results as given in PubChem BioAssay (NCATS).
Inconclusive results are not listed. Active and inactive are the calls of the source. Unless noted, the call rests on the fitted dose curve.

What was measured:
[1] = target: Cytochrome P450 1A2 (Homo sapiens) (UniProt P05177); test: p450-cyp1a2 (AID 410); further: potency means the concentration at half of the fitted maximal effect
Procedure, shortened: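 Luminescent readout of luciferin formed from Luciferin-ME by human CYP1A2; data normalized against complete inhibition by 57 uM furafylline. Enzyme 20nM, substrate 100uM at Km, 100mM KPO4 buffer, 60 min reaction at room temperature.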

[2] = AP1 Signaling Pathway (AID 357; active means well fitted curve in either direction with a large enough effect, not every such curve was filed as active;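 further: ME-180 reporter cells stimulated with EGF at its EC50 level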)
Procedure, shortened: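 Beta-lactamase reporter under AP-1 response element, ME-180 background. Stimulus: EC50 EGF. Compound exposure 5 h, 37 °C. Detection: CCF4, 2.5 h RT, 460/530 nm. Values: AC50 from titration.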

[3] = NFAT Signaling Pathway (AID 444; active means well fitted curve in either direction with a large enough effect, not every such curve was filed as active;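 further: carbachol stimulus at about its EC50 of 1 µM final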)
Procedure, shortened: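 Jurkat cells carrying an NFAT-driven β-lactamase reporter and co-transfected muscarinic M1 receptor were treated with compound plus carbachol (1 uM final, an EC50 level) for 5 h at 37 °C. CCF4 loading followed for 1 h at RT; 460/530 nm ratio gave %activity.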

[4] = target: Lysosomal acid glucosylceramidase (Homo sapiens) (UniProt P04062); test: Glucocerebrosidase-p2 (AID 348; in the data active means potency below about 10 µM; further: potency means the concentration at half of the fitted maximal effect); details: purified GBA, blue fluorogenic substrate, 40 min
Procedure, shortened: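 Compounds titrated from 0.6 nM upwards against 0.2 nM enzyme in pH 5.9 citric acid/KH2PO4, taurocholate, tween-20; blue fluorogenic substrate 80 uM, 40 min room temperature, stopped and read Ex 365/Em 440 for AC50.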

[5] = Cell Viability - BJ (AID 421); details: BJ fibroblast viability, qHTS;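 further: potency means the concentration at half of the fitted maximal effect; cells exposed to compound for 40 hours at 37 °C before readout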
Procedure, shortened: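 Cytotoxicity in human BJ foreskin fibroblasts is scored as loss of cellular ATP after a 40-hour exposure, measured by luciferase luminescence. Controls are DMSO and 100 uM tamoxifen.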

[6] = Cell Viability - Jurkat (AID 426;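 active means dose-dependent loss of cell ATP signal giving a full or clear fitted curve, ranked by lower potency value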;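 further: potency means the concentration at half of the fitted maximal effect; cells exposed to compound for 40 hours at 37 °C before ATP read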); details: qHTS
Procedure, shortened: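 qHTS, 1536-well; Jurkat E6-1, 5000 cells/well, complete medium; cpd 40 hr, 37 °C; CellTiter-Glo 20 min RT; luminescence. AC50 by Hill fit.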

[7] = Cell Viability - Hek293 (AID 427;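 active means compounds whose dose-response curve shows a full or clear partial loss of cell viability, called from curve shape rather than a numeric limit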;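 further: potency means the concentration at half of the fitted maximal effect; cells exposed to compound for 40 hours at 37 °C before reading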); details: qHTS
Procedure, shortened: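 qHTS, human embryonic kidney (adenovirus-transformed) cells; 40 hr cpd, 37 °C; CellTiter-Glo ATP luminescence. Norm: DMSO = 0, 100 uM tamoxifen = 100% inhibition. Hill-fit AC50.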

[8] = Cell Viability - HepG2 (AID 433); details: qHTS;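 further: potency means the concentration at half of the fitted maximal effect; potency for ATP loss meaning cytotoxicity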
Procedure, shortened: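 Cytotoxicity read as ATP loss (CellTiter-Glo luminescence) after 40 hr compound exposure of HepG2, 1500 cells/well, 37 °C. AC50 by Hill equation; 0% set by DMSO, 100% inhibition by 100 uM tamoxifen.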

[9] = Cell Viability - MRC5 (AID 434); details: MRC5 lung fibroblast viability, qHTS;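 further: potency means the concentration at half of the fitted maximal effect; cells exposed to compound for 40 hours at 37 °C; potency reflects cytotoxicity seen as loss of intracellular ATP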
Text: NIH Chemical Genomics Center [NCGC]
NIH Molecular Libraries Screening Centers Network [MLSCN]
National Institutes of Environmental Health Sciences [NIEHS]
National Toxicology Program [NTP]
We have developed a 1536-well cell-based assay for quantitative high throughput screening (qHTS) against a number of cell lines to determine in vitro cytotoxicity of small molecules. This particular assay uses the MRC5 cell line which is derived from normal human lung fibroblasts.
NCGC Assay Protocol Summary:
The CellTiter-Glo luminescent cell viability assay (Promega) is a homogeneous method to measure the number of viable cells in culture. The end point readout of this assay is based on quantitation of intracellular ATP, an indicator of metabolic activity, using the luciferase reaction. Luciferase catalyzes the oxidation of beetle Luciferin to oxyluciferin and light in the presence of ATP. The luminescent signal is proportional to amount of ATP present.
Using the CellTiter-Glo luminescent cell viability assay, the amount of cellular ATP was measured in the MRC5 cell line with complete culture medium following compound treatment for 40 hours. The assay was performed in opaque white Kalypsys 1536-well plates. In the screen, tamoxifen and doxorubicin were used as positive controls. Library compounds were measured for their ability to cause acute toxicity in the cell line, as reflected by a decrease in intracellular ATP levels, in a concentration-dependent manner. Data were normalized to the controls for basal activity (DMSO only) and 100% inhibition (100 uM tamoxifen). AC50 values were determined from concentration-response data modeled with the standard Hill equation.
qHTS protocol for CellTiter Glo MRC5 cellular assay
[Step] [Parameter] [Value] [Description]
1. Reagent; 5 uL; 1500 MRC5 cells/well
2. Time; 5 hr; 37 °C incubation
4. Controls; 23 nL; Tamoxifen 0.34 uM to 100 uM & Doxorubicin 0.02 nM to 100 uM
5. […]
8. Detection; Luminescence; Viewlux plate reader
Keywords: cell viability, cytotoxicity, MRC5 cell line, luminescence, NTPHTS, NTPHTS_NCGC, NIEHS, EPA, DSSTox, MLSMR, MLSCN, NIH Roadmap, qHTS, NCGC

[10] = Cell Viability - SK-N-SH (AID 435); details: SK-N-SH neuroblastoma cell viability qHTS; further: potency means the concentration at half of the fitted maximal effect
Procedure, shortened: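 qHTS cytotoxicity: CellTiter-Glo ATP luminescence after 40 h compound exposure of human neuroblastoma SK-N-SH cells at 37 °C. AC50 derived by Hill-equation fitting, with DMSO as basal and 100 uM tamoxifen as full inhibition.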

Measured: Potency

Sequence of Cytochrome P450 1A2 (Homo sapiens) (P05177 whole entry, looked up): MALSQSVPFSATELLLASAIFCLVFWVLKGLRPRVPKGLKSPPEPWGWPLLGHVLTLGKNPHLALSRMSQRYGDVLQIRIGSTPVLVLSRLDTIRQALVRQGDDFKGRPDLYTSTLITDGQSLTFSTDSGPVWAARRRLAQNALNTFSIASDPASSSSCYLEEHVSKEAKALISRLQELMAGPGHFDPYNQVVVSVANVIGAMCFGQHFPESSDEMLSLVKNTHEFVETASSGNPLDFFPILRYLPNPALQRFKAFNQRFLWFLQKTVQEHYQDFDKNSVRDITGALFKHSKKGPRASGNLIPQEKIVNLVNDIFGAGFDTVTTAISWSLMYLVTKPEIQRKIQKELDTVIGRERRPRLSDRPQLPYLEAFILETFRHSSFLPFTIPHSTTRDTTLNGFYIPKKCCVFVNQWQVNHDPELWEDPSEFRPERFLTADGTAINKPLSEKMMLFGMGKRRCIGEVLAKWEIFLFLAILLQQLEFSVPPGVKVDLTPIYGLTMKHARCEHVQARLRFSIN
Sequence of Lysosomal acid glucosylceramidase (Homo sapiens) (P04062 whole entry, looked up): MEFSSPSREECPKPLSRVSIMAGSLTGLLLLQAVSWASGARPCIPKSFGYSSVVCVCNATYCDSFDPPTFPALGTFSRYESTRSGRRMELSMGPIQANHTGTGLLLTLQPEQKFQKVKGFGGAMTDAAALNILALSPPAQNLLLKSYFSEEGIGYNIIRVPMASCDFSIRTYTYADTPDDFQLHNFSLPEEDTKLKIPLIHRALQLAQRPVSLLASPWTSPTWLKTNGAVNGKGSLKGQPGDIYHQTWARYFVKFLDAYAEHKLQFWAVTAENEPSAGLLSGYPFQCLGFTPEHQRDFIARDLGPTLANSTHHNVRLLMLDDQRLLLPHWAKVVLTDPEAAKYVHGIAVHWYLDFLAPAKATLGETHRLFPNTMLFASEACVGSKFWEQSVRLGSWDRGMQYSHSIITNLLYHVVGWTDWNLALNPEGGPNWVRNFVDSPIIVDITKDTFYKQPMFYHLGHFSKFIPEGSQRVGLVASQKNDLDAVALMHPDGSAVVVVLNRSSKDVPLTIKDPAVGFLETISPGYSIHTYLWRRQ

COc1ccc(C[C@H](N)C(=O)N[C@@H]2[C@H](O)[C@H](n3cnc4c(N(C)C)ncnc43)O[C@@H]2CO)cc1
inactive: [1]

COc1ccc2c(OC)c3ccoc3nc2c1OC
active: [1] 0.0794 µM
inactive: [2] | [3]

Cc1ccccc1CN1C2=NCCN2C(=O)C2=C1CCN(Cc1ccccc1)C2
inactive: [4] > 11.4 µM | [2] | [1] | [3]

CC(=O)O[C@@H]1CC(C)=C2[C@H]1[C@H](C)CC[C@H]2/C=C(\C)C(=O)O
inactive: [5] > 92 µM | [6] > 92 µM | [7] > 92 µM | [8] > 92 µM | [9] > 92 µM | [10] > 92 µM

Cc1ccc(N)cc1O
inactive: [5] > 92 µM | [6] > 92 µM | [7] > 92 µM | [8] > 92 µM | [9] > 92 µM | [10] > 92 µM

O=C1NC(=O)C(c2cn(-c3ccccc3)nc2-c2ccc(F)cc2)N1 (configuration not stated)
inactive: [2] | [3]

Nc1ccccc1N
inactive: [5] > 92 µM | [7] > 92 µM | [8] > 92 µM | [9] > 92 µM | [10] > 92 µM
